Some test systems named below: RIOK1; RIOK2; RIOK3; RIPK1; RIPK2; RIPK4; RIPK5; ROCK1; ROCK2; ROS1.
Holding throughout (settings): concentration: 1 μM,replicates: in singlicate; n = 1
Test [1] deals with RPS6KA4(Kin.Dom.1-N-terminal).
Test [2] deals with RPS6KA4(Kin.Dom.2-C-terminal).
The subject of test [3] is RPS6KA5(Kin.Dom.1-N-terminal).
Test [4] has as its system RPS6KA5(Kin.Dom.2-C-terminal).
For test [5], the system named is T1, RSK1(Kin.Dom.1-N-terminal).
T1 construct: gene RPS6KA1

In test [6] the test system is T2, RSK1(Kin.Dom.2-C-terminal).
T2 construct: gene RPS6KA1

Test [7] relates to T3, RSK2(Kin.Dom.1-N-terminal).
T3 construct: gene RPS6KA3

Test [8] has as its system T4, RSK2(Kin.Dom.2-C-terminal).
T4 construct: gene RPS6KA3

The subject of test [9] is T5, RSK3(Kin.Dom.1-N-terminal).
T5 construct: gene RPS6KA2

For test [10], the system named is T6, RSK3(Kin.Dom.2-C-terminal).
T6 construct: gene RPS6KA2

Results on eleven compounds are retold here after article PMC5540273 (PLoS ONE, 2017).
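Also: KINOMEscan kinase panel screen.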

For the compound `Cc1ccc(Nc2ccnc(Nc3ccc4c(c3)CS(=O)(=O)C4)n2)cc1O.Cl` [GW579362], the “%Inh” value in the test with RIOK1 is given as 99.8%; with RIOK2, 66%; in the test on RIOK3, 95.7%; in the test with RIPK1, 25%; in the test with RIPK2 it was 93.6%; with RIPK4 it was 98.6%. The “%Inh” value with RIPK5 is recorded as 89%; in the test on ROCK1 it was 48%; with ROCK2 it was 50%; in the test with ROS1, 81%; in test [1], 15%; in test [2], 0%. Also, the “%Inh” value was 0% in test [3]; 18% in test [4]; 20% in test [5]; 7% in test [6]; 0% in test [7]; 55% in [8]. Besides, the “%Inh” value in [9] is on record as 47%; in test [10], 11%.

As to `Cn1ccc2ncnc(Oc3ccc(NC(=O)Nc4cccc(C(F)(F)F)c4)c(Cl)c3)c21`, the “%Inh” value was 6% in the test on RIOK1; 2% in the test with RIOK2; 41% with RIOK3; 6% with RIPK1; 43% in the test on RIPK2; 0% with RIPK4. Further, the “%Inh” value came out at 11% with RIPK5; 0% in the test with ROCK1; 26% in the test with ROCK2; 12% with ROS1; 2% in [1]; 0% in [2]. In addition, the “%Inh” value in [3] stood at 0%; in test [4] it was 2%; in [5] it was 0%; in test [6], 86%; in [7], 13%; in [8], 16%. In addition, the results for the “%Inh” value in test [9] and in [10] were 0% and 27%, respectively.

In the case of `Cn1ccc2ncnc(Oc3ccc(NC(=O)Nc4cncc(C(F)(F)F)c4)c(Cl)c3)c21`, the “%Inh” value was found to be 0% with RIOK1; 29% with RIOK2; 19% in the test on RIOK3; 0% with RIPK1; 9% in the test with RIPK2; 0% with RIPK4. The “%Inh” value (in the test on RIPK5; in the test on ROCK1; with ROCK2; with ROS1; in [1]; in test [2]) was 0% each time. The “%Inh” value in [3] came to 83%; in test [4], 6%; in test [5], 0%; in test [6], 0%; in [7] it was 0%; in test [8] it was 0%. In addition, the “%Inh” value in test [9] is 9%; in test [10] it was 0%.

As to `CCCC(=O)Nc1n[nH]c2ncccc12` [SB-601436], the “%Inh” value in the test with RIOK1, in the test with RIOK2, in the test with RIOK3, with RIPK1, in the test with RIPK2 and in the test on RIPK4 was 0% in each case. Also, the “%Inh” value turned out to be 0% in the test on RIPK5; 0% with ROCK1; 0% in the test on ROCK2; 8% in the test with ROS1; 3% in test [1]; 3% in test [2]. In addition, the “%Inh” value in test [3] was determined as 0%; in test [4], 0%; in test [5], 0%; in [6] it was 0%; in test [7] it was 19%; in test [8], 0%. The “%Inh” value in test [9] and in [10] was 0% each time.

Take `CC(C)S(=O)(=O)N1CCN(Cc2ccc3c(c2)nc(NC(=O)c2ccsc2)n3C[C@H](O)c2ccccc2)CC1` [GW635815]: the “%Inh” value came to 36% with RIOK1; 33% in the test on RIOK2; 25% in the test on RIOK3; 20% in the test on RIPK1; 4% with RIPK2; 7% in the test on RIPK4. In addition, the “%Inh” value in the test on RIPK5 came to 0%; in the test on ROCK1, 66%; with ROCK2 it was 63%; in the test on ROS1 it was 20%; in test [1] it was 29%; in test [2], 0%. In addition, the “%Inh” value came to 12% in test [3]; 0% in test [4]; 96.1% in test [5]; 0% in [6]; 91.8% in [7]; 6% in test [8]. Further, the figures for the “%Inh” value in test [9] and in test [10] were 93.5% and 24%, respectively.

Turning to `O=C(NOCC1CC1)c1cc(Br)c(F)c(F)c1Nc1ccc(I)cc1Cl`, the “%Inh” value with RIOK1, in the test with RIOK2, with RIOK3, in the test with RIPK1, with RIPK2 and with RIPK4 was 0% in each case. In addition, the “%Inh” value (in the test on RIPK5; with ROCK1; in the test on ROCK2; in the test on ROS1; in [1]; in test [2]) was 0% each time. Moreover, the “%Inh” value in test [3] is 0%; in [4] it was 9%; in test [5], 0%; in test [6], 38%; in test [7], 9%; in test [8], 0%. For the same compound, the “%Inh” value in [9] is on record as 1%; in test [10] it was 33%.

With `COc1cccc(C2=C(Nc3cccc(Cl)c3)C(=O)NC2=O)c1` [SB-341556], the “%Inh” value with RIOK1 was found to be 41%; in the test with RIOK2, 14%; in the test on RIOK3 it was 1%; with RIPK1 it was 0%; with RIPK2, 0%; in the test on RIPK4, 4%. The “%Inh” value was 16% with RIPK5; 0% in the test with ROCK1; 0% in the test with ROCK2; 0% with ROS1; 11% in test [1]; 0% in [2]. Further, the “%Inh” value was determined as 5% in test [3]; 0% in test [4]; 28% in test [5]; 24% in [6]; 25% in test [7]; 11% in [8]. For the same compound, the “%Inh” value is on record as 1% in test [9] and 0% in [10].

Regarding `Cc1ccn2nc(-c3ccc(F)cc3)c(-c3ccncc3)c2c1.Cl` [GW457859], the “%Inh” value came to 23% in the test with RIOK1; 0% in the test with RIOK2; 23% in the test on RIOK3; 1% with RIPK1; 41% with RIPK2; 6% in the test with RIPK4. Moreover, the “%Inh” value in the test with RIPK5 is listed as 0%; with ROCK1, 12%; in the test on ROCK2, 20%; in the test on ROS1 it was 0%; in test [1], 0%; in [2], 0%. The “%Inh” value in [3] was found to be 44%; in test [4], 27%; in test [5], 0%; in test [6], 44%; in test [7] it was 0%; in [8], 0%. Further, the “%Inh” value came out at 0% in test [9] and 24% in [10].

For the compound `C[C@@H]1CNc2c(sc3ccc4nc(-c5ccncc5)ccc4c23)C(=O)N1`, the “%Inh” value is listed as 0% in the test on RIOK1; 0% in the test with RIOK2; 5% in the test on RIOK3; 0% in the test on RIPK1; 0% in the test with RIPK2; 0% in the test with RIPK4. The “%Inh” value with RIPK5 is listed as 0%; with ROCK1, 14%; in the test with ROCK2, 1%; in the test with ROS1 it was 14%; in test [1] it was 33%; in [2], 98.7%. In addition, the “%Inh” value in test [3] was found to be 0%; in [4] it was 0%; in test [5], 0%; in test [6], 0%; in [7] it was 4%; in test [8], 0%. Further, the figures for the “%Inh” value in test [9] and in test [10] were 10% and 33%, respectively.

For the compound `CCNCC(Cc1ccccc1)NC(=O)c1cc(Br)c(-c2ccnc3[nH]ccc23)s1.Cl.Cl` (stereo not shown) [GSK1383280], the “%Inh” value with RIOK1 came out at 61%; in the test on RIOK2, 61%; in the test on RIOK3, 72%; with RIPK1, 0%; in the test on RIPK2 it was 0%; in the test on RIPK4 it was 20%. Further, the “%Inh” value is reported as 32% in the test with RIPK5; 99.8% in the test on ROCK1; 99.6% with ROCK2; 44% in the test with ROS1; 67% in [1]; 21% in [2]. Besides, the “%Inh” value in test [3] came to 43%; in test [4], 22%; in test [5], 21%; in [6], 18%; in test [7], 42%; in [8], 0%. Besides, the results for the “%Inh” value in [9] and in test [10] were 10% and 1%, respectively.

In the case of `Cl.Nc1n[nH]c2cc(-c3ccccn3)ccc12` [GSK2189892], the “%Inh” value with RIOK1 was determined as 47%; in the test on RIOK2, 0%; in the test with RIOK3, 24%; in the test on RIPK1, 0%; in the test with RIPK2, 0%; in the test with RIPK4, 4%. The “%Inh” value came out at 6% with RIPK5; 0% in the test with ROCK1; 5% in the test with ROCK2; 12% in the test with ROS1; 15% in test [1]; 0% in [2]. The “%Inh” value in [3] is reported as 26%; in test [4] it was 0%; in test [5], 29%; in [6] it was 0%; in test [7], 0%; in [8], 0%. The “%Inh” value in [9] and in [10] was 0% in each case.
